{"source": "PubChem BioAssay (NCATS)", "note": "Inconclusive results are not listed. Calls of active or inactive are those of the source. Calls come from the whole dose curve; as a rule, active = well fitted inhibition curve with a large enough effect; inconclusive = small, poorly fitted or top-dose-only effect; inactive = flat fitted curve, though single readings scatter. % is set by controls: 0 for no effect and ±100 for the full control effect; potency is the fitted concentration of half-maximal effect.", "data": [{"system": "MCC-26", "experiment": "qHTS assay to identify novel small-molecules to repurpose for Merkel cell carcinoma treatment (AID 1296009); note: nearly all actives have a fitted effect of over 60% in size", "conditions": "MCC and control cell lines, CellTiter-Glo viability, 72 h; series mostly up to 46 µM; activity change, negative = cytotoxicity: at the top concentration", "procedure,_shortened": "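Cells were incubated with compound for 72 hr at 37 degree celsius before CellTiter-Glo addition. Luminescence was normalized with no-cell wells as full cytotoxicity and DMSO as baseline.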", "values": [{"smiles": "CC1(C)C(N(O)C(=O)Nc2ccc(Cl)cc2)N(c2ccc(Cl)cc2)C(=O)N1CC(=O)NN=CC=Cc1ccc([N+](=O)[O-])o1", "note": "(configuration not stated)", "activity change, negative = cytotoxicity": "-20.1% (inactive)"}, {"smiles": "CNC(=O)[C@H](Cc1ccccc1)NC(=O)[C@H](CC(C)C)[C@H](CSc1cccs1)C(=O)NO", "activity change, negative = cytotoxicity": "-11.1% (inactive)"}, {"smiles": "CC1(C)OC2CC3C4CC(F)C5=CC(=O)C=CC5(C)C4C(O)CC3(C)[C@]2(C(=O)CO)O1", "note": "(some centres not stated)", "activity change, negative = cytotoxicity": "-4.96% (inactive)"}, {"smiles": "CNC(=O)c1cc(Oc2ccc(NC(=O)Nc3ccc(Cl)c(C(F)(F)F)c3)c(F)c2)ccn1", "activity change, negative = cytotoxicity": "-27.2% (inactive)"}, {"smiles": "O=C(Nc1cccc2c(=O)cc(-c3nn[nH]n3)oc12)c1ccc(OCCCCc2ccccc2)cc1", "activity change, negative = cytotoxicity": "2.84% (inactive)"}, {"smiles": "Clc1ccc(COC(Cn2ccnc2)c2ccc(Cl)cc2Cl)c(Cl)c1", "note": "(configuration not stated)", "activity change, negative = cytotoxicity": "-3.05% (inactive)"}, {"smiles": "CN(C)CC[C@H](CSc1ccccc1)Nc1ccc(S(=O)(=O)NC(=O)c2ccc(N3CCN(Cc4ccccc4-c4ccc(Cl)cc4)CC3)cc2)cc1[N+](=O)[O-]", "activity change, negative = cytotoxicity": "-6.25% (inactive)"}, {"smiles": "OC(c1cc(C(F)(F)F)nc2c(C(F)(F)F)cccc12)C1CCCCN1", "note": "(configuration not stated)", "activity change, negative = cytotoxicity": "-7.99% (inactive)"}, {"smiles": "CN1CCc2c(n(Cc3ccc(C(=O)NO)cc3)c3ccccc23)C1", "activity change, negative = cytotoxicity": "-16.7% (inactive)"}, {"smiles": "CC(C)C[C@@H](C(=O)N[C@H](C(=O)OC1CCCC1)c1ccccc1)[C@H](O)C(=O)NO", "activity change, negative = cytotoxicity": "-2.04% (inactive)"}, {"smiles": "CN(C)S(=O)(=O)c1ccc2c(c1)C(=Cc1cc3c([nH]1)CCCC3)C(=O)N2", "activity change, negative = cytotoxicity": "-8.86% (inactive)"}, {"smiles": "O=C1CN2Cc3c(ccc(Cl)c3Cl)N=C2N1", "activity change, negative = cytotoxicity": "-6.1% (inactive)"}, {"smiles": "CN1C(=O)C[C@H](C(=O)N[C@@H](Cc2cnc[nH]2)C(=O)N2CCC[C@@H]2C(N)=O)NC1=O", "activity change, negative = cytotoxicity": "5.74% (inactive)"}, {"smiles": "CN(C)CCCNC(=O)c1ccc(-c2cc(O)c3ncccc3c2)cc1", "activity change, negative = cytotoxicity": "-1.47% (inactive)"}, {"smiles": "Cc1ccccc1C(=O)c1ccc(Nc2ccc(Br)cc2N)cc1Cl", "activity change, negative = cytotoxicity": "-20.7% (inactive)"}, {"smiles": "C=CCc1cccc(C=NNC(=O)CN2CCN(Cc3ccccc3)CC2)c1O", "activity change, negative = cytotoxicity": "-1.98% (inactive)"}, {"smiles": "CNC1CCC(N(Cc2cccc(-c3ccncc3)c2)C(=O)c2sc3ccccc3c2Cl)CC1", "note": "(configuration not stated)", "activity change, negative = cytotoxicity": "-16.3% (inactive)"}, {"smiles": "C[C@@H]1[C@H](C)CC[C@]2(C(=O)O)CC[C@]3(C)C(=CC[C@@H]4[C@@]5(C)CC[C@H](O)C(C)(C)[C@H]5CC[C@]43C)[C@@H]12", "activity change, negative = cytotoxicity": "-2.07% [at 92.7 µM] (inactive)"}, {"smiles": "CO[C@H]1O[C@@H]2O[C@@]3(C)CC[C@@H]4[C@@H](C)CC[C@@H]([C@H]1C)[C@@]24OO3", "activity change, negative = cytotoxicity": "-19.3% (inactive)"}, {"smiles": "Fc1ccc(C(c2ccc(F)cc2)N2CCN(CC=Cc3ccccc3)CC2)cc1", "activity change, negative = cytotoxicity": "0.301% (inactive)"}, {"smiles": "O=C(O)Cc1cccc(OCCCN(Cc2cccc(C(F)(F)F)c2Cl)CC(c2ccccc2)c2ccccc2)c1", "Potency": "26.4 µM (active)"}, {"smiles": "COc1ccc(-c2oc3c(CC=C(C)C)c(O)cc(O)c3c(=O)c2O)cc1", "activity change, negative = cytotoxicity": "-13.5% (inactive)"}]}]}
